IL-1B inflam inh – blocks inflammasome-driven IL-1 beta release; 4.7% of 360,000 active; AID 743279; THP-1 LPS/ATP IL-1B secretion, AlphaLISA, 16 h; hits give low values; activity change, % at 57.5 µM; in the data active = activity change below about -50%; inconclusive = mostly about -30% to -49%
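Secreted IL-1B measured by AlphaLISA bead assay after 16 h compound exposure of THP-1 cells; compounds (final up to 57.5 uM) added 1 h before LPS (250 ng/mL) and ATP (1.25 mM) stimulation; lower signal means less secretion.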
HT1080 IDH1KD tx – kills HT-1080 cells with IDH1 knockdown. HT-1080 IDH1 knockdown viability, ATP luminescence, 48 h. Potency, µM (doses to about 46.1 µM), for the others: top-dose activity, negative = toxicity, most hits filed as cytotoxic. 2% of 360,000 active;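 also: potency is read from the fitted curve at half-maximal effect; 0% = DMSO wells and -100% = cell-free medium wells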
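IDH1KD HT-1080 cells, 750/well, RPMI + 5% FBS; compound pinned after 2 h settling; 48 h, 37 °C; CellTiter-Glo luminescence; % activity normalised to DMSO and no-cell wells; curves fitted, classed by r2 and efficacy.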
DT40 TDP1 no CPT – qHTS for Inhibitors of human tyrosyl-DNA phosphodiesterase 1 (TDP1): qHTS in cells in absence of CPT | DT40 Tdp1-/- hTDP1 cells, no CPT, ATP luminescence, 48 h | Potency, µM (titrated, usually from 46.2 µM), without a hit: top-dose activity change, negative = growth inhibition, most hits filed as inhibitors | 15% of 420,000 active | AID 686978, 2013; also: potency is read from the fitted curve at half-maximal effect; nearly all actives have a fitted effect of over 55% in size
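Luminescent ATP content (CellTiter-Glo) served as the growth readout. Knockout chicken DT40 cells expressing human TDP1 were exposed to compounds without camptothecin for a minimum 48 hr at 37 °C.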
HT1080-NT tox – kills 2HG-producing HT-1080-NT fibrosarcoma cells; HT-1080-NT fibrosarcoma viability, CellTiter-Glo ATP luminescence, 48 h; Potency, µM (doses to about 46.1 µM), without a hit: top-dose activity, negative = less viability, hits mostly cytotoxic; 1.6% of 360,000 active; AID 686970;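 also: NT is the 2HG producing partner of a matched IDH1 knockdown line; potency is read from the fitted curve at half-maximal effect; 0% = DMSO-treated cells and -100% = media-only wells without cells; nearly all actives have a fitted effect of over 55% in size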
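Compounds were tested in concentration-response format on HT-1080-NT cells for 48 hours at 37 degrees C. Cell viability came from CellTiter-Glo luminescence; curves were classified by r2, response magnitude and activity.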
TDP1 cell CPT – DT40-hTDP1 cell growth loss with CPT; 12% of 420,000 active; Potency, µM (series often up to 46.2 µM), without a hit: top-dose activity change, negative = growth inhibition, hits mostly inhibitors; AID 686979; chicken DT40 Tdp1-/-;hTDP1 cells + 20 nM CPT, ATP luminescence, 48 h; also: potency is read from the fitted curve at half-maximal effect; nearly all actives have a fitted effect of over 55% in size
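Cell growth measured by CellTiter-Glo luminescence after a minimum 48 h, 37 C compound exposure with 20 nM CPT in Tdp1-knockout DT40 cells stably expressing hTDP1, seeded 400/well; qHTS titration format.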
The depositor's hits bear a star; u = inconclusive; x = no result given; [ ] = another dose, or the depositor's remark. Hits are enriched below; roughly 19% of the tested compounds scored in any of these assays. Unless noted, calls follow the shape of the dose curve; as a rule, active = well fitted curve in the direction sought with a large enough effect; inconclusive = small, poorly fitted or top-dose-only effect, or another doubt; inactive = no such curve, though single readings can be large; an effect the other way counts as inactive or inconclusive. Unless noted, % is scaled to controls: 0 for no effect and ±100 for the full control effect.

SMILES	IL-1B inflam inh	HT1080 IDH1KD tx	DT40 TDP1 no CPT	HT1080-NT tox	TDP1 cell CPT
O=C(NCC1CCCO1)c1cc2c([nH]c3ccccc32)c(-c2cccc(Cl)c2)n1 (stereo not given)	-65.4*	-25.2%	2.31µM*	-25.1%	4.11µM*
Cc1[nH]n(C(N)=S)c(=O)c1N=Nc1ccccc1C(F)(F)F	-7.1	-9.9%	14.6µM*	-4.5%	u
CCc1nc2nc(C)cc(Nc3ccc(OC)cc3)n2n1	x	x	-6.4%	x	u
COc1ccccc1/C=C1\SC(=S)N(CCC(=O)NNC(=O)c2ccccc2O)C1=O	18.0	u	u	-27.9%	u
Cc1cccc(Nc2nc(-c3ccncc3)cs2)c1	-29.0	u	u	-24.9%	u
Cc1cccc(N2CCN(C(=O)c3ccc4c(c3)N(Cc3cccc(Cl)c3)C(=O)c3ccccc3S4(=O)=O)CC2)c1C	x	x	-5.7%	x	-7.1%
CCN(Cc1ccccc1)C(c1ccccn1)c1nnnn1C1CCCCC1 (stereo not given)	-11.4	12.6%	u	11.5%	u
O=C(/C=C/c1ccc(Cl)cc1Cl)c1ccc[nH]1	-86.4*	-14.8%	u	u	u
O=C(CN1CCN(C(=O)N2CCCCC2)CC1)Nc1ccc(F)cc1	-3.8	0.0%	-4.6%	-2.7%	-9.1%
Cc1cc(NC(=O)CCNS(=O)(=O)c2cc(Br)cnc2N)ccc1Br	-12.4	u	-6.1%	u	-4.8%
COc1cc(C(=O)NC(=S)Nc2nccs2)cc(OC)c1OC	-29.1	5.2%	20.6µM*	5.2%	u
CN(CC(=O)Nc1ccc(S(=O)(=O)N2CCCC2)cc1)Cc1c(F)cccc1Cl	-59.6*	0.9%	16.4µM*	-9.3%	14.6µM*
O=C(/C=C/c1cn(CC(O)CN2CCCCCC2)c2ccccc12)c1cccs1 (stereo not given)	-107.0*	20.6µM*	u	18.4µM*	u
COCCCn1c(SCCc2ccccc2)nc2cc(OC)c(OC)cc2c1=N	-17.2	-23.3%	13µM*	u	16.4µM*
COc1ccc(/C=N/NC(=O)c2nn(-c3ccc(Cl)cc3)c(=O)c3c(N)scc23)cc1	-1.0	-21.5%	2.59µM*	-15.4%	5.8µM*
Cn1cnc([N+](=O)[O-])c1Nc1cccc(O)c1	2.0	7.7%	3.1%	4.7%	4.9%
CC(=O)N1CCN(C(=O)CCN(c2ccccc2)S(=O)(=O)c2ccc(C)cc2)CC1	3.9	15.5%	-22.7%	5.9%	3.5%
COC(=O)c1cc(C#N)c(N2CCN(C)CC2)nc1C	0.4	0.8%	2.6%	1.7%	6.6%
O=C(c1ccc2c(c1)N(Cc1ccccc1)C(=O)c1ccccc1S2(=O)=O)N1CCc2ccccc21	x	x	3.26µM*	x	4.11µM*
COc1ccccc1N1CCN(CC(=O)Nc2sccc2C#N)CC1	15.4	-2.4%	u	0.5%	-18.8%
COc1ccc(-c2cc3c(=O)n(CC(=O)Nc4ccc(Cl)cc4)nc(C)n3n2)cc1	84.8	-4.6%	21.1%	-4.3%	-21.8%
Cc1ccc(-n2c(C)cc(C(=O)CN3CCOCC3)c2C)cc1C	-4.3	-1.3%	u	-2.2%	20.6µM*
CC(=O)Nc1ccccc1-c1nc(CNC(=O)c2ccc(C)cc2)c(C)o1	x	x	u	x	-3.4%[9.04 µM]
Cc1cc(NC(=O)OC(C)(C)C)c(-n2nnnc2C(C(=O)c2ccc3c(c2)OCO3)N2CCN(c3ccccn3)CC2)cc1C (stereo not given)	-11.8	-0.2%	16.4µM*	-1.8%	23.1µM*
CN1C(=O)/C(=C/c2cc(N=Nc3ccccc3)ccc2O)SC1=S	26.8	17.5%	23.1µM*	1.5%	u
SMILES	IL-1B inflam inh	HT1080 IDH1KD tx	DT40 TDP1 no CPT	HT1080-NT tox	TDP1 cell CPT
COc1ccc(NC(=O)CN2CCN(CC(=O)Nc3ccccc3OC)CC2)c(OC)c1	17.5	8.5%	-8.0%	9.3%	-4.1%
O=[n+]1c2c(n([O-])c3c1CCCC3)CCCCC2	3.4	8.4%[9.24 µM]	8.8%	14.9%	3.8%
CC(C)CNC(=O)C1CCN(Cc2ccc(OCc3ccccc3)cc2)CC1	14.6	-12.8%	u	-11.6%	u
Cc1nnc2ccc(-c3ccc(NS(=O)(=O)c4ccc(Cl)s4)cc3)nn12	50.0	5.6%	u	-8.7%	u
CC(C)(C)c1ccc(CSc2nnc(-c3ccccn3)n2Cc2ccco2)cc1	-93.7*	u	u	u	u
CC(C)CC(NC(=O)OC(C)(C)C)c1cn([C@@H](CCCCNC(=O)OC(C)(C)C)C(=O)N2CCN(C(=O)OC(C)(C)C)CC2)nn1 (stereo not given in full)	-27.7	-6.0%	3.66µM*	-5.9%	5.8µM*
COc1ccc(NC(=O)C(C)Sc2nnc3c4c(nc(-c5ccc(OC)cc5)n23)CC(C)(C)OC4)cc1 (stereo not given)	-1.0	-1.1%	14.6µM*	-2.2%	20.6µM*
O=C(CC(c1ccccc1)c1ccccc1)Nc1ccncc1	-6.9	-6.6%	u	-2.3%	u
CC(=O)N1c2ccc(S(=O)(=O)NCC3CCC(C(=O)Nc4cccc(C)n4)CC3)cc2CC1C (stereo not given)	-2.3	-11.4%	18.4µM*	-25.2%	25.9µM*
COc1ccc(Nc2c(-c3ccc(C)cc3)nc3cnccn23)cc1	19.0	4.2%	u	10.8%	u
O=C(c1ccc(Sc2ccccc2)c([N+](=O)[O-])c1)N1CCOCC1	-23.3	-3.0%	u	-1.5%	-24.5%
O=C(Nc1cccc(O)c1)c1c(O)c2ccccc2[nH]c1=O	3.1	-10.9%	u	-6.0%	18.4µM*
CC(C)C[C@H]1CNC(=O)C(=O)N1C[C@@H]1CCCN1C[C@H](Cc1ccc(O)cc1)N1C[C@H](Cc2ccccc2)N(CC2CCCCC2)C(=O)C1=O	-59.1*	u	u	u	u
O=C(Nc1cccc(C(F)(F)F)c1)C(=O)N1CCCCC1	-0.5	-4.3%	-6.0%	-1.3%	5.0%
CC(=O)Nc1ccc(C(=O)N2CCCCC2c2cc(C(=O)NC(C)C)no2)cc1 (stereo not given)	9.2	12.1%	4.7%	15.5%	-0.7%
CC1=NC(=O)C(N=Nc2ccccc2)N1c1ccccc1 (stereo not given)	3.7	-3.2%	-13.9%	-3.7%	-5.9%
Cc1nnc(N2CCCC(C(=O)Nc3ccccc3C(F)(F)F)C2)c2nn(-c3ccccc3)c(C)c12 (stereo not given)	x	x	18.4µM*	x	18.4µM*
Cc1ccc(C)c(SCC(=O)Nc2nnc(-c3ccccc3)o2)c1	9.0	-25.1%	u	u	u
Cc1cc(C)n(CC(=O)NNC(=O)c2ccc(OC(F)(F)F)cc2)n1	13.7	7.8%	-17.7%	0.2%	-0.7%
CCN1C(=O)[C@@H]2[C@@H](c3ccc(-c4ccc(F)cc4)cc3)N3CCCC[C@@]3(C(=O)OC)[C@@H]2C1=O	10.6	u	23.1µM*	-10.1%	u
Cc1ccccc1OCC(=O)NNC(=O)C1CCN(c2ncnc3sc(C)c(C)c23)CC1	6.7	-7.2%	25.9µM*	-9.2%	23.1µM*
O=C(C1CCCN(S(=O)(=O)c2cccc3cccnc23)C1)N1CCN(c2ccccc2F)CC1 (stereo not given)	14.3	1.9%	14.6µM*	1.7%	23.1µM*

Screens (PubChem)
